Assay [1] deals with Aerobactin synthetase IucA (Klebsiella pneumoniae). The assay is described as follows: IucA aerobactin synthetase inhibitors, biochemical, Tocris library, absorbance (AID 1345561; call rule not given here;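 also: 100% = enzyme without compound and 0% = no enzyme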). The conditions noted are these: purified IucA enzyme assay, absorbance (OD) read-out; stronger effect = lower value;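 tested at 8 µM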.
Assay [2] in a line: growth inhibition of DIPG glioma cells, dose response, cell-based, SU-DIPG-XVII, MIPE5.0, CellTiter-Glo, qHTS (AID 1347060; cut-off not given, nearly all actives have AC50 up to about 26 µM;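 as to AC50: cells exposed to compound for 48 hours before viability readout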). The conditions noted are these: SU-DIPG-XVII viability, CellTiter-Glo ATP luminescence.
A short description of assay [3]: growth inhibition of DIPG glioma cells, dose response, cell-based, JHH-DIPG-1, MIPE4.0, CellTiter-Glo, qHTS (AID 1347062; cut-off not given, nearly all actives have AC50 up to about 27 µM;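 as to AC50: cells exposed to compound for two days before readout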). The conditions noted are these: JHH-DIPG-1 viability, CellTiter-Glo ATP luminescence.
Assay [4] can be described thus: growth inhibition of DIPG glioma cells, dose response, cell-based, SU-DIPG-XIII, MIPE5.0, CellTiter-Glo, qHTS (AID 1347064; cut-off not given, nearly all actives have AC50 up to about 23 µM). The conditions noted are these: SU-DIPG-XIII viability, CellTiter-Glo ATP luminescence.
Assay [5] is described as follows: viability loss in pontine glioma line – cell-based, SU-DIPG-XXV, MIPE5.0, CellTiter-Glo, qHTS, dose response (AID 1347065; cut-off not given, nearly all actives have AC50 up to about 26 µM;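 also: cells exposed to compound for 48 hours before ATP readout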). Particulars: CellTiter-Glo ATP luminescence.
Assay [6] in a line: JHH-DIPG-1 glioma cell viability, MIPE5.0 library, CellTiter-Glo luminescence, qHTS (AID 1347067; cut-off not given, nearly all actives have AC50 up to about 26 µM;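 also: cells exposed to compound for 48 hours before readout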). The conditions noted are these: JHH-DIPG-1 glioma viability, CellTiter-Glo ATP luminescence.
A short description of assay [7]: sensitizers of A549 cells to miR-34 induction, primary screen, imaging, A549 dox-inducible miR-34, nuclei and caspase counts (AID 1347080;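 active = compounds whose cell count with miR-34 switched on is under 0.7 times the count with it off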). Particulars: A549 miR-34 inducible, Hoechst nuclei count, 48 h.
Assay [8] is described as follows: viability rescue of complex I mutant cybrids, primary screen, cell-based, galactose medium, ATP luminescence (AID 1645843;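 active = z-score of at least 1.8 in each of two replicates, scored against plate mean and spread of sample wells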;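 also: positive z means more ATP and so rescue of galactose-driven cybrid death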). The conditions noted are these: complex I mutant cybrid cells, 72 h, stronger effect = higher value.
Assay [9] in a line: growth inhibition of DIPG glioma cells, dose response, cell-based, SU-DIPG-IV, MIPE4.0, CellTiter-Glo, qHTS (AID 1347063; cut-off not given, nearly all actives have AC50 up to about 30 µM;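 also: compound exposure lasted 48 hours before the viability readout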). The conditions noted are these: SU-DIPG-IV viability, CellTiter-Glo ATP luminescence.
A short description of assay [10]: modifiers of HSF1 nuclear foci, imaging, Selleck Cancer Library (AID 1347162; in the data active = plate-normalised HSF1 focus index below about 0.46). The conditions noted are these: human cells, at 10 µM; SSMD: measured here: HSF1 foci SSMD mean; cell count: measured here: cell number; plate-normalised HSF1 focus index: stronger effect = lower value.
Assay [11] in a line: survival rescue of mitochondrial mutant cells in low glucose, primary screen, MELAS cybrids, Rieske KO mouse fibroblasts, CellTiter-Glo (AID 1508586;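 active = mean z-score across replicates of 1.96 or higher in either the MELAS or the Rieske mutant cell line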;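 also: z relative to plate mean and SD of compound and empty wells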).
Assay [12] in a line: ovarian cancer cell viability with rucaparib, profiling panel, oncology-focused library, rucaparib conditional (AID 1508598). The conditions noted are these: patient-derived ovarian cancer cells, CellTiter-Glo viability, 144 h, stronger effect = lower value.
The nature of assay [13]: liver-stage malaria parasite growth inhibition, primary screen, cell-based, HepG2, luciferase luminescence, HepG2 viability (AID 624349; in the data active = parasite load remaining mostly below about 12%, no sharp cut-off; inactive = mostly above about 10%;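 also: 100% = mean of DMSO negative control wells on the same plate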). Particulars: P. berghei liver stage in HepG2, luciferase luminescence, concentration not given here; parasite load remaining: stronger effect = lower value; viability: measured here: HepG2 viability without parasites.
Assay [14] in a line: growth inhibition of DIPG glioma cells, dose response, cell-based, SU-DIPG-XIII, MIPE4.0, CellTiter-Glo, qHTS (AID 1347061; cut-off not given, nearly all actives have AC50 up to about 37 µM;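 also: cells exposed to compound for 48 hours before readout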). Particulars: SU-DIPG-XIII viability, CellTiter-Glo ATP luminescence.
A short description of assay [15]: SU-DIPG-VI glioma cell viability, MIPE4.0 library, CellTiter-Glo luminescence, qHTS (AID 1347066; cut-off not given, nearly all actives have AC50 up to about 30 µM;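 also: cells exposed to compound for 48 hours before readout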). Particulars: CellTiter-Glo ATP luminescence.
The mark [16] stands for this setting: stronger effect = lower value, cell number ratio, induced over uninduced.
The mark [17] stands for this setting: measured here: relative caspase fold change +Dox/-Dox.
Where [18] appears, read: measured here: total cells with miR-34 induction, stronger effect = lower value.
[19] abbreviates: measured here: total cells without miR-34 induction.

The structures appear in SMILES notation. Several values for one entry are separate records, joined by “and”; a condition that tells them apart may be missing. Equal values may be shown once. Inconclusive results are not listed. Activity calls are given as the source filed them.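 The calls were made as follows, unless noted: active = normalized viability below 100% at a tested concentration; inactive = the rest.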

In the case of `CCC(C)N(C)C(=O)c1cc2ccccc2c(-c2ccccc2Cl)n1` (stereo not drawn), the remaining activity in assay [1] is 91.6% (inactive). Besides, the call in [2], in [3], in assay [4], in assay [5] and in [6] was inactive. In addition, the fold change was 0.969 (inactive) and 0.89 (inactive) in assay [7] (setting [16]); 1.99 and 1.15 in assay [7] (setting [17]). Also, the cell count in assay [7] (setting [18]) was 8810 and 6770; in assay [7] (setting [19]), 9100 and 7610. In addition, the z-score in assay [8] was 0.245 (inactive) and 0.79 (inactive).

As to `O=C(O)c1ccc(-c2c[nH]c3ncc(-c4ccccc4)cc23)cc1C1CCCC1`, in [1], the remaining activity was 108% (inactive). The compound was called inactive in assay [2], in assay [3], in assay [4], in assay [5] and in assay [6]. Besides, the AC50 in assay [9] was 372 nM (active). Besides, the fold change was 0.863 (inactive) and 0.894 (inactive) in assay [7] (setting [16]); 0.684 and 1.96 in [7] (setting [17]). For the same compound, the cell count was 2990 and 4050 in assay [7] (setting [18]); 3460 and 4530 in assay [7] (setting [19]); 6900 in assay [10]. In assay [10], the SSMD was found to be 1.9. For the same compound, the plate-normalised HSF1 focus index in assay [10] is 1.11 (inactive). In addition, the z-score is -0.208 (inactive) in [11] (MELAS cybrid survival, CellTiter-Glo 48 h, stronger effect = higher value); -2.05 in [11] (Rieske KO mouse fibroblast survival, CellTiter-Glo 72 h); 0.065 (inactive) in assay [8]. Besides, the viability in assay [12] (at 0.000305 µM, OCI-C5x cells, with rucaparib 10 µM, 100% = cells with rucaparib alone) is 113% (inactive); in assay [12] (at 0.000305 µM, OCI-C5x cells, without rucaparib), 105% (inactive); in assay [12] (at 0.000305 µM, OCI-P5x cells, with rucaparib 20 µM, 100% = cells with rucaparib alone), 85.9% (active); in assay [12] (at 0.000305 µM, OCI-P5x cells, without rucaparib), 89.5% (active); in [12] (at 0.00122 µM, OCI-C5x cells, with rucaparib 10 µM, 100% = cells with rucaparib alone), 106% (inactive); in assay [12] (at 0.00122 µM, OCI-C5x cells, without rucaparib) it was 118% (inactive). Further, the viability in assay [12] (at 0.00122 µM, OCI-P5x cells, with rucaparib 20 µM, 100% = cells with rucaparib alone) is 90% (active); in assay [12] (at 0.00122 µM, OCI-P5x cells, without rucaparib) it was 99.6% (active); in assay [12] (at 0.00488 µM, OCI-C5x cells, with rucaparib 10 µM, 100% = cells with rucaparib alone), 112% (inactive); in assay [12] (at 0.00488 µM, OCI-C5x cells, without rucaparib), 120% (inactive); in assay [12] (at 0.00488 µM, OCI-P5x cells, with rucaparib 20 µM, 100% = cells with rucaparib alone) it was 101% (inactive); in assay [12] (at 0.00488 µM, OCI-P5x cells, without rucaparib) it was 100% (inactive). Further, the viability in assay [12] (at 0.0195 µM, OCI-C5x cells, with rucaparib 10 µM, 100% = cells with rucaparib alone) was 118% (inactive); in [12] (at 0.0195 µM, OCI-C5x cells, without rucaparib), 115% (inactive); in assay [12] (at 0.0195 µM, OCI-P5x cells, with rucaparib 20 µM, 100% = cells with rucaparib alone), 97.8% (active); in assay [12] (at 0.0195 µM, OCI-P5x cells, without rucaparib), 103% (inactive); in assay [12] (at 0.0781 µM, OCI-C5x cells, with rucaparib 10 µM, 100% = cells with rucaparib alone), 95.5% (active); in assay [12] (at 0.0781 µM, OCI-C5x cells, without rucaparib), 112% (inactive). For the same compound, the viability was 95.2% (active) in [12] (at 0.0781 µM, OCI-P5x cells, with rucaparib 20 µM, 100% = cells with rucaparib alone); 103% (inactive) in assay [12] (at 0.0781 µM, OCI-P5x cells, without rucaparib); 91.3% (active) in assay [12] (at 0.313 µM, OCI-C5x cells, with rucaparib 10 µM, 100% = cells with rucaparib alone); 116% (inactive) in assay [12] (at 0.313 µM, OCI-C5x cells, without rucaparib); 102% (inactive) in [12] (at 0.313 µM, OCI-P5x cells, with rucaparib 20 µM, 100% = cells with rucaparib alone); 102% (inactive) in assay [12] (at 0.313 µM, OCI-P5x cells, without rucaparib). Also, the viability in assay [12] (at 1.25 µM, OCI-C5x cells, with rucaparib 10 µM, 100% = cells with rucaparib alone) is 88.1% (active); in assay [12] (at 1.25 µM, OCI-C5x cells, without rucaparib), 105% (inactive); in assay [12] (at 1.25 µM, OCI-P5x cells, with rucaparib 20 µM, 100% = cells with rucaparib alone), 93.8% (active); in assay [12] (at 1.25 µM, OCI-P5x cells, without rucaparib), 93.3% (active); in assay [12] (at 5 µM, OCI-C5x cells, with rucaparib 10 µM, 100% = cells with rucaparib alone), 65.2% (active); in assay [12] (at 5 µM, OCI-C5x cells, without rucaparib), 60.5% (active). In addition, the viability in assay [12] (at 5 µM, OCI-P5x cells, with rucaparib 20 µM, 100% = cells with rucaparib alone) is 92.6% (active); in assay [12] (at 5 µM, OCI-P5x cells, without rucaparib), 75.8% (active).

Take `NC(=O)c1ccc2[nH]ccc2c1`: the parasite load remaining in assay [13] is 32.8% (inactive). Also, the viability in [13] is 70.2%. Further, in [1], the remaining activity was 89.5% (inactive). Further, the result in assay [2], in assay [14], in [3], in [4], in [5] and in assay [15] was inactive. For the same compound, the fold change in assay [7] (setting [16]) was 1.06 (inactive) and 0.993 (inactive); in assay [7] (setting [17]) it was 0.967 and 0.869. For the same compound, the cell count is 10600 and 9670 in assay [7] (setting [18]); 10000 and 9740 in assay [7] (setting [19]). In addition, the z-score in assay [8] was 1.08 (inactive) and 0.045 (inactive).

Regarding `O=C(O)c1ccc2cc(-c3ccc(O)c(C45CC6CC(CC(C6)C4)C5)c3)ccc2c1`, in [1], the remaining activity was 120% (inactive). Further, the AC50 in [2] is 590 nM (active); in assay [3], 5260 nM (active); in assay [9], 332 nM (active); in assay [5] it was 3320 nM (active); in assay [6], 3720 nM (active). Moreover, the fold change in [7] (setting [16]) is 1.3 (inactive); in [7] (setting [17]) it was 0.838. Further, the cell count in assay [7] (setting [18]) is 1990; in assay [7] (setting [19]) it was 1530; in assay [10] it was 6920. Also, the SSMD in assay [10] came to 1.71. In addition, the plate-normalised HSF1 focus index in [10] is 1.1 (inactive). In addition, in [8], the z-score is -0.83 (inactive).

The record behind these values is PubChem BioAssay.
